Experimental data taken from PubChem BioAssay (NCI).
Where “and” joins values, the source holds several entries; their conditions need not be identical. Identical values can stand only once. About 83,000 compounds went through this panel and 20% of them were active in at least one assay; those are over-represented in the sample as a whole.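 Testing used 96-well plates and a 48-hour single-concentration exposure. Example: -40 means 40% of the starting cells died.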 Unmarked numbers belong to inactive results. Calls of active or inactive are those of the source.

Each compound was assayed on COLO 205 colon (assay: NCI-60 one-dose screen, 48 h (100 = growth as untreated, 0 = no growth, -100 = all killed)). Conditions: 10 µM.
Method: Cells are grown in 96 well plates and exposed to the test compound for 48 hours. Compounds are tested at a single concentration, which is 10^-5 M for most compounds. The reported endpoint is percent growth (GI% or GIPRCNT), where numbers from 0 - 100% represent growth inhibition, and numbers from -100% - 0 represent cell death. For example, a value of 40 represents 60% growth inhibition. A value of 0 means no net growth occurred over the course of the experiment. A value of -40 indicates 40% of cells at the beginning of the experiment died by the end of the experiment. A value of -100 means all cells are dead at the end of the experiment.
NCI-60 Human Tumor Cell Lines Screen was performed using the standard one-dose NCI protocol, which is described in more detail at https://dtp.cancer.gov/discovery_development/nci-60/default.htm.
Compounds with GIPRCNT values below 10 were considered active. Activity score was based on GIPRCNT using the following formula: […]
Score is 0 for GIPRCNT values of 100 or above, 50 for GIPRCNT values of 0, and 100 for GIPRCNT values of -100.
For `O=C1CCC(=O)N1SC(Cl)(Cl)Cl`, the growth was 112%.
For `COC(C(=O)C(O)C(C)O)C1Cc2cc3cc(OC4CC(OC(C)=O)C(OC5CC(O)C(OC)C(C)O5)C(C)O4)cc(O)c3c(O)c2C(=O)C1OC1CC(OC2CC(OC3CC(C)(O)C(OC(=O)C(C)C)C(C)O3)C(O)C(C)O2)C(O)C(C)O1` (stereo not given), the growth was -83.5% (active).
With `CC(=O)[O][Hg][c]1c(C)c(C)cc(C)c1C` the growth was -9.36% (active).
With `Cc1cc(C)c(C[N+](C)(C)C)c(C)c1C` the growth was 0.186% (active).
`O=[N+]([O-])c1ccc(N2CCOCC2)c2c1no[n+]2[O-]` was tested, and the growth was -53.1% (active).
With `Cn1c(O)c(N=O)c(=O)n(C)c1=O` the growth was 110% and 111%.
In the case of `Oc1ccccc1-c1ccccc1`, the growth is reported as 110% and 112%.
Work on `CC(C)(C)OOC(=O)/C=C\C(=O)OOC(C)(C)C` yielded a growth of 110%.
In the case of `NC(=O)c1cc([N+](=O)[O-])c(Cl)c([N+](=O)[O-])c1`, the growth is reported as -71.1% (active).
`C#CC1(O)CCC(C(C)(C)C)CC1` (stereo not given) showed a growth of 114%.
With `N#CCc1ccccc1` the growth was 107%.
`COc1cc(/C=C\[N+](=O)[O-])ccc1O` was tested, and the growth was 73.6% and 104%.
Compound `Cc1ccc(NC(=O)CBr)cc1` has a growth of 108%.
`COC12c3c(C)cc(O)c4c(=O)occ(c34)C(=O)C1C13COC(=O)c4c(O)cc(C)c(c41)C(=O)C2C3OC(C)=O` (stereo not given) was tested, and the growth was 103%.
In the case of `COc1ccccc1[As]=[As]c1ccccc1OC` (stereo not given), the growth is reported as -93.1% (active).
For `COc1cc(/C=C/[N+](=O)[O-])cc(OC)c1OC`, the growth was -53.4% (active).
With `CC(C)c1cc([N+](=O)[O-])cc([N+](=O)[O-])c1O` the growth was 105%.
For `O=C1C(=O)c2ccccc2-c2ccccc21`, the growth was -63.5% (active).
With `C/C1=C\[C@H](C)C[C@H](C)OC(=O)C[C@H](c2ccc(O)cc2)NC(=O)[C@@H](Cc2c(Br)[nH]c3ccccc23)N(C)C(=O)[C@H](C)NC(=O)[C@@H](C)C1` the growth was 9.93% (active).
In the case of `CC/C(=C/c1ccc(OC)cc1)[N+](=O)[O-]`, the growth is reported as -60.3% (active).
With `[Cl][Sn]([c]1ccccc1)([c]1ccccc1)[c]1ccccc1` the growth was -92.5% (active).
`COC12C(COC(N)=O)C3=C(C(=O)C(C)=C(N)C3=O)N1CC1C2N1C` (stereo not given) showed a growth of 46.2%.
In the case of `COC1CC2C=C(C)/C=C/C=C/C(=O)NC(c3ccccc3)C/C=C/CCC(O)CC(=O)C2=C1O` (stereo not given), the growth is reported as -79.1% (active).
`C=NCC#N` was tested, and the growth was 113% and 111%.
With `CC1CCC2(OC1)OC1C(O)C3C4CCC5CC(OC6OC(CO)C(OC7OC(CO)C(O)C(OC8OCC(O)C(O)C8O)C7OC7OC(CO)C(O)C(OC8OC(CO)C(O)C(O)C8O)C7O)C(O)C6O)C(O)CC5(C)C4CCC3(C)C1C2C` (stereo not given) the growth was 22.7%.
`O=[N+]([O-])c1cc[n+]([O-])c2ccccc12` was tested, and the growth was -74.9% (active).
For `COc1cc(/C=C(/C)[N+](=O)[O-])ccc1O`, the growth was 60.8% and 47.9%.
`O=C(CBr)Nc1ccccc1` gave a growth of 116%.
For `O=[N+]([O-])/C=C/c1ccc(Cl)cc1[N+](=O)[O-]`, the growth was -20.9% (active).
For `S=C=NCCc1ccccc1`, the growth was 63.1%.
For `CCOP(=O)(OCC)/C(C#N)=C/c1ccc(Br)cc1`, the growth was 109%.
In the case of `COc1ccc(/C=C(\C)[N+](=O)[O-])cc1OC`, the growth is reported as -80.5% (active).
For `O=[N+]([O-])c1ccc(N(CCO)CCO)c2c1no[n+]2[O-]`, the growth was -93.3% (active).
`COc1cc([N+](=O)[O-])c2ncccc2c1[N+](=O)[O-]` showed a growth of 86.1%.
`O=c1[nH]c2ccccc2n1C1CCN(CCCC(c2ccc(F)cc2)c2ccc(F)cc2)CC1` was tested, and the growth was -50.3% (active) and -70.3% (active).
`[O-][n+]1ccccc1S` gave a growth of 16.1%.
In the case of `Cc1ccc(C(=O)C2C(c3ccccc3)N2C2CCCCC2)cc1` (stereo not given), the growth is reported as 126% and 110%.
`O=C(CCl)Nc1ccc(Cl)cc1` was tested, and the growth was 52.3%.
`CC(Cc1ccc2c(c1)OCO2)NN` (stereo not given) was tested, and the growth was 99%.
`ClCc1ccc2ccccc2n1` was tested, and the growth was 128%.
